Assay results published in PubChem BioAssay (NCI).
The panel holds about 83,000 compounds, 20% with a hit somewhere; the sample as a whole holds those more often.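 Each cell line was grown in a 96-well plate and treated with one concentration of compound for 48 hours. Values below 10 were considered active.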 Unmarked numbers belong to inactive results. Active and inactive are the calls of the source.

How the values were obtained:
Assay in all cases: NCI-60 one-dose screen, 48 h (100 = growth as untreated, 0 = no growth, -100 = all killed)
Conditions in all cases: 10 µM unless noted
HCT-15 colon = tested on: HCT-15 colon
HT29 colon = tested on: HT29 colon
SNB-75 CNS = tested on: SNB-75 CNS
SNB-19 CNS = tested on: SNB-19 CNS
U251 CNS = tested on: U251 CNS
PC-3 prostate = tested on: PC-3 prostate
SK-MEL-5 melanoma = tested on: SK-MEL-5 melanoma
UACC-62 melanoma = tested on: UACC-62 melanoma
LOX IMVI melanoma = tested on: LOX IMVI melanoma
SK-MEL-28 melanoma = tested on: SK-MEL-28 melanoma

Row | SMILES | growth (HCT-15 colon) | growth (HT29 colon) | growth (SNB-75 CNS) | growth (SNB-19 CNS) | growth (U251 CNS) | growth (PC-3 prostate) | growth (SK-MEL-5 melanoma) | growth (UACC-62 melanoma) | growth (LOX IMVI melanoma) | growth (SK-MEL-28 melanoma)
1 | C[C@H](Nc1ncnc2ccc(-c3cnc(Cl)c(NS(C)(=O)=O)c3)cc12)c1ccccc1 | -23.7% (active) | -28.9% (active) | -3.07% (active) | -44.3% (active) | -52.6% (active) | 2.25% (active) | -92.7% (active) | -57.8% (active) | -60.4% (active) | -18.2% (active)
2 | NS(=O)(=O)c1ccc(Nc2nc(N/N=C/C=C/c3ccccc3)nc(Nc3ccccc3)n2)cc1 | 45% | 34.6% | 43% | 48.4% | 51.1% | 47.5% | 40.3% | 66.4% | 27.3% | 60.3%
3 | CCCCCCN1C=C/C(=C\C(=O)n2ccc3ccccc32)c2ccccc21 | 79.6% | 65.1% | 65.8% | 56.7% | 46.9% | 58.6% | 30.8% | 57.9% | 18.7% | 101%
4 | CC(C)NC(=O)c1cc(-c2ccc(NC(=O)Nc3ccc(F)cc3)cc2)nc2cccnc12 | 99.5% | 104% | 101% | 99.9% | 104% | 96.7% | 101% | 96% | 98% | 107%
5 | N#C/C(=N\Nc1ccc(F)cc1)C(=O)Nc1cc(-c2ccccc2)nn1-c1ccccc1 | 8.61% (active) | 8.84% (active) | -5.46% (active) | 5.24% (active) | 8.65% (active) | 7.13% (active) | -51.4% (active) | 4.43% (active) | 12.5% | 22.1%
6 | O=C(NNc1nc2cc(F)cc(F)c2n2cccc12)c1cccnn1 | 27.9% | 30.2% | 24.5% | 21.6% | 15.3% | 30.7% | -31.3% (active) | 9.53% (active) | 6.98% (active) | 23.9%
7 | NC1[C@H]2CN(c3cnc(C(=O)Nc4cc(F)cc5cccnc45)cn3)C[C@@H]12 (stereo not given in full) | 32.2% | 26.9% | 56.7% | 75.2% | 60.7% | 65.7% | 89% | 92.1% | 71.5% | 86.1%
8 | CN1CCN(Cc2ccc(NC(=O)c3cncc(C#Cc4cnc5ccc(NCCO)nn45)c3)cc2C(F)(F)F)CC1 | 33.2% | -28% (active) | -90.5% (active) | 0.946% (active) | -19.6% (active) | 3.35% (active) | -22.2% (active) | -32.7% (active) | -87.8% (active) | -24.4% (active)
9 | Cc1ccccc1N1CCN(C2=C(Cl)C(=O)c3ncccc3C2=O)CC1 | 4.38% (active) | 94.9% | 82.6% | 74.9% | 71.3% | 66.1% | 88.8% | 66.2% | 1.19% (active) | 35.9%
10 | CN(C)CCNc1ccc2ncc(C#Cc3cncc(C(=O)Nc4ccc(CN5CCN(C)CC5)c(C(F)(F)F)c4)c3)n2n1 | 34.7% | -13% (active) | -93.4% (active) | 1.59% (active) | 23.8% | 2.27% (active) | 74.6% | 60.2% | -88.6% (active) | 75%
11 | C#Cc1cc(OC)c(C(=O)Nc2ccc(F)cc2C(=O)Nc2cccc(S(=O)(=O)C(F)(F)F)c2)cn1 | -8.48% (active) | -30.3% (active) | -80.4% (active) | 17.6% | 0.45% (active) | 4.89% (active) | -49% (active) | 18.8% | -82.1% (active) | 50%
12 | O=C1C(SCc2ccccc2)=C(Cl)CN1c1ccccc1 | 95.8% | 106% | 92.2% | 96.2% | 101% | 109% | 99.4% | 93.1% | 42.8% | 98.9%
13 | CC(C)[C@H]1c2[nH]c3ccccc3c2C[C@H]2C(=O)N(CCCCCCC(=O)NO)CC(=O)N12 | 97.5% | 77.4% | 62.9% | 86.7% | 81% | 86% | 75% | 56.2% | 72.7% | 71.7%
14 | Cc1ccc(C(=O)Nc2ccc(CNCCN3CCNCC3)c(C(F)(F)F)c2)cc1C#Cc1cnc2cccnn12 | 14.1% | 5.76% (active) | 42.5% | 8.65% (active) | -6.31% (active) | 23.8% | -87.1% (active) | -41% (active) | -86.1% (active) | -68% (active)
15 | O=C(CCCCCCNC(=O)C(O)(O)C(F)(F)F)Nc1ccc(Br)cc1 | 20.8% | 2.18% (active) | 33.9% | 14.7% | -21.3% (active) | 31.6% | -68.3% (active) | -50% (active) | -75.2% (active) | 9.41% (active)
16 | C/C(=N\NC(=O)Nc1ccccc1)c1nnn(-c2ccc([N+](=O)[O-])cc2)c1C | 105% | 116% | 100% | 100% | 102% | 99.7% | 99.6% | 99.6% | 102% | 106%
17 | COc1ccc(NC2=C(Br)C(=O)C(C)=C(C)C2=O)cc1OC | 97.9% | 111% | 77.1% | 84.9% | 84% | 69.7% | 69.7% | 88% | 73.7% | 112%
18 | CCNC(=O)Oc1ccc(/C(=C(/C)c2ccc(Cl)cc2)c2ccc(OCCN3CCCCCC3)cc2)cc1 | -31.6% (active) | -48.4% (active) | 75.6% | 34.2% | 27.5% | 13.4% | 33.1% | 2.74% (active) | -87.8% (active) | -76% (active)
19 | CN1CCN(c2ccc(Nc3nc(NCCNS(=O)(=O)c4ccccc4)c4sccc4n3)cc2)CC1 | 95.2% | 99.6% | 81.5% | 98.9% | 103% | 95.4% | 97.4% | 96.4% | 108% | 104%
20 | COc1cccc2c1C=CC1(O2)Oc2cccc(OC)c2C=C1C (stereo not given) | 24.9% | 6.27% (active) | -8.19% (active) | 22.8% | 16.8% | 31.4% | 24.6% | 13.1% | 24.5% | 58.4%
21 | O=c1c2cc(-c3ccc(F)cc3F)ccc2n(Nc2ccccc2)c(=O)n1-c1cccc(C(F)(F)F)c1 | 11.4% | 59.3% | -8.2% (active) | 11.5% | 9.58% (active) | 1.28% (active) | -53.7% (active) | 10.9% | -4.69% (active) | 29.5%
22 | CN1CCN(Cc2ccc(NC(=O)c3cncc(C#Cc4cnc5ccc(OCCCS(C)(=O)=O)nn45)c3)cc2C(F)(F)F)CC1 | 3.14% (active) | -10.8% (active) | -91.7% (active) | 1.67% (active) | -4.26% (active) | 1.61% (active) | -57% (active) | -57.3% (active) | -82.6% (active) | -21.8% (active)
23 | CN1CCN(Cc2ccc(NC(=O)c3cncc(C#Cc4cnc5ccc(OC6CCOCC6)nn45)c3)cc2C(F)(F)F)CC1 | -66.4% (active) | -68% (active) | -84.9% (active) | -84% (active) | -82.8% (active) | -49.7% (active) | -95.6% (active) | -70.5% (active) | -93% (active) | -82.5% (active)
24 | O=C(Nc1cccc(C(F)(F)F)c1)N1CCN(c2cc(-c3cn(-c4ccccc4)nc3-c3cccc(O)c3)ccn2)CC1 | 22.2% | 24.5% | 71.8% | 57.4% | 48.1% | 28.2% | 40.2% | 40% | 25.5% | 55%
25 | O=C(/C=C/c1cccc(F)c1)c1cccc(OCCCCOc2cccc(C(=O)/C=C/c3cccc(F)c3)c2)c1 | 97.6% | 106% | 102% | 94% | 105% | 97.6% | 98.6% | 94.8% | 95.2% | 105%
26 | CC(=O)OCCCCN1C=C/C(=C\C(=O)n2ccc3ccccc32)c2ccccc21 | 101% | 113% | 100% | 103% | 102% | 101% | 100% | 89.4% | 99.9% | 111%
27 | CN1CCN(CCCCCC(=O)Nc2nc(-c3cccc(NS(=O)(=O)c4cccc5c(N(C)C)cccc45)c3)cs2)CC1 | 23.1% | 15.8% | 76.7% | 83.7% | 65% | 67.4% | 71% | 83.2% | -84.8% (active) | -61.1% (active)
